We go through 11 compounds from PubChem BioAssay (NCATS).

One experiment relates to PA-1. The experiment in a line: Primary qHTS to identify gynecologic anti-cancer compounds using libraries of approved drugs and bioactive compounds (AID 1345084). Also: nearly all actives have a fitted effect of over 55% in size. Also: potency is read from the fitted curve at half-maximal effect. As to conditions: Gynecologic cancer cell panel viability, ATPlite luminescence, 48 h; series mostly up to 57.5 µM. In outline: (§1)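 Five-concentration response, 48 h; readout is ATP-driven luciferase luminescence.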

Another experiment deals with SKOV3. Described as above. As to conditions: Gynecologic cancer cell panel viability, ATPlite luminescence, 48 h; series mostly up to 57.5 µM. In short, it runs like this: as §1
A short description of experiment [1]: P-glycoprotein substrates identified in KB-8-5-11 adenocarcinoma cell line, qHTS therapeutic library screen (AID 1346987). Also: potency is read from the fitted curve at half-maximal effect; nearly all actives have a fitted effect of over 65% in size. In short, it runs like this:
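Human cervical adenocarcinoma KB-8-5-11 cells, selected in colchicine to over-express P-gp and assayed without it, were exposed for 72 h to titrated compounds. An ATP-based luminescent viability signal gave AC50.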
Background: qHTS replaces the single test concentration by a dilution series.

Experiment [2] relates to Zika virus NS2B-NS3 protease (unlinked complex). The experiment in a line: Primary screen GU Rhodamine qHTS for Zika virus inhibitors: Unlinked NS2B-NS3 protease assay (AID 1347159). Also: % is scaled to controls: 0 for no effect and ±100 for the full control effect; nearly all actives have a fitted effect of over 60% in size. In outline: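 Buffer 10 mM Tris-HCl pH 8.0, 0.01% Tween 20. Unlinked protease 25 nM; compound preincubation 15 min, RT, protected from light. Substrate Rhod110, 1.5 microM; ~15% conversion in 15 min.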

The target of experiment [3] is Cytochrome P450 2D6 (Homo sapiens) (UniProt P10635). The experiment in a line: Cytochrome P450 family 2 subfamily D member 6 (CYP2D6) small molecule antagonists: luciferase biochemical (cell-free) qHTS assay (AID 1645840; active = well fitted curve in the direction sought with a large enough effect in the repeat runs; an effect the other way counts as inactive or inconclusive; also: nearly all actives have a fitted effect of over 55% in size; also: potency is read from the fitted curve at half-maximal effect; as to activity change, negative = inhibition: % is scaled to controls: 0 for no effect and ±100 for the full control effect). In outline: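 P450-Glo CYP2D6 system: proluciferin substrate converted by enzyme to luciferin, read by luminescence proportional to activity. Enzyme-substrate mix with compound 10 min at room temperature, then NADPH regeneration 1 h before detection reagent.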

In experiment [4] the target is Cytochrome P450 2C9 (Homo sapiens) (UniProt P11712). The experiment is described as follows: Cytochrome P450 family 2 subfamily C member 9 (CYP2C9) small molecule antagonists: luciferase biochemical (cell-free) qHTS assay (AID 1645842; active = well fitted curve in the direction sought with a large enough effect in the repeat runs; an effect the other way counts as inactive or inconclusive; also: nearly all actives have a fitted effect of over 55% in size; also: potency is read from the fitted curve at half-maximal effect; as to activity change, negative = inhibition: % is scaled to controls: 0 for no effect and ±100 for the full control effect). In outline: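 P450-Glo CYP2C9 system: proluciferin substrate with enzyme in mix containing 0.4% BSA, 10 min at room temperature, then NADPH regeneration solution added and incubated 1 h at 37C. Detection reagent stopped reaction; luminescence read after 20 min as RLU.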

Experiment [5] is described as follows: qHTS drug screen for cell cycle checkpoint inhibitors in PARPi-resistant BRCA-mutant ovarian cancer cell lines. (AID 1963452; calls by dose curve). The following applies: PEO1/OlaR viability, CellTiter-Glo luminescence, 96 h, stronger effect = lower value. In short, it runs like this: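 PEO1, PEO4 and PEO1/OlaR ovarian cancer cells, 600 per well, exposed 96 h at 37C to a dilution series. Viability read by CellTiter-Glo luminescence, normalized to DMSO and empty wells; activity summarized as Z-AUC.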

A short description of experiment [6]: qHTS to identify inhibitors of the type 1 interferon - major histocompatibility complex class I in skeletal muscle: primary screen against the NCATS Mechanism Interrogation Plate v5.0 (MIPE) Libary (AID 1347411). Also: potency is read from the fitted curve at half-maximal effect; nearly all actives have a fitted effect of over 65% in size. In outline:
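IFN-beta-driven (4 ng/ml) HLA-B-HiBit expression in CRISPR-tagged C25cl48 myoblasts; compounds 11-pt, 1:3, max 46 uM, 24 hr exposure; lytic NanoLuc complementation luminescence.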

Experiment [7] has as its target Catechol O-methyltransferase (Homo sapiens) (UniProt P21964). The experiment in a line: Confirmatory Screen for Target Class Profiling of Small Molecule Inhibitors of Methyltransferases (AID 1745852). As to activity change, negative = inhibition: % is scaled to controls: 0 for no effect and ±100 for the full control effect. The following applies: MTase-Glo luminescence, SAH detection, recombinant enzyme; measured here: COMT max response; stronger effect = lower value.
In experiment [8] the target is Guanidinoacetate N-methyltransferase (Homo sapiens) (UniProt Q14353). The description is as above. As to conditions: activity change, negative = inhibition: at 57.3 µM (top of the series) unless noted.
Experiment [9] has as its target Nicotinamide N-methyltransferase (Homo sapiens) (UniProt P40261). The description is as above. The following applies: MTase-Glo luminescence, SAH detection, recombinant enzyme; measured here: NNMT max response; stronger effect = lower value.
Experiment [10] has as its target Phenylethanolamine N-methyltransferase (Homo sapiens) (UniProt P11086). Described as above. The following applies: MTase-Glo luminescence, SAH detection, recombinant enzyme; measured here: PNMT max response; stronger effect = lower value.
Experiment [11] can be described thus: P-glycoprotein substrates identified in KB-3-1 adenocarcinoma cell line, qHTS therapeutic library screen (AID 1346986).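 Also: potency is read from the fitted curve at half-maximal effect; potency is for cytotoxicity meaning loss of cell viability; nearly all actives have a fitted effect of over 60% in size.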 In short, it runs like this: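 Dose-response cytotoxicity, KB-3-1 vs P-gp-high KB-8-5-11, no colchicine in assay medium. Read: CellTiter-Glo at 72 h.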
[12] abbreviates: measured here: PEO1 parental Z-AUC.

Results filed as inconclusive are left out. Active and inactive are the calls of the source. Unless noted, calls follow the shape of the dose curve; as a rule, active = well fitted curve in the direction sought with a large enough effect; inconclusive = small, poorly fitted or top-dose-only effect, or another doubt; inactive = no such curve, though single readings can be large; an effect the other way counts as inactive or inconclusive.

Cytochrome P450 2C9 (Homo sapiens), sequence (P11712 whole entry, looked up): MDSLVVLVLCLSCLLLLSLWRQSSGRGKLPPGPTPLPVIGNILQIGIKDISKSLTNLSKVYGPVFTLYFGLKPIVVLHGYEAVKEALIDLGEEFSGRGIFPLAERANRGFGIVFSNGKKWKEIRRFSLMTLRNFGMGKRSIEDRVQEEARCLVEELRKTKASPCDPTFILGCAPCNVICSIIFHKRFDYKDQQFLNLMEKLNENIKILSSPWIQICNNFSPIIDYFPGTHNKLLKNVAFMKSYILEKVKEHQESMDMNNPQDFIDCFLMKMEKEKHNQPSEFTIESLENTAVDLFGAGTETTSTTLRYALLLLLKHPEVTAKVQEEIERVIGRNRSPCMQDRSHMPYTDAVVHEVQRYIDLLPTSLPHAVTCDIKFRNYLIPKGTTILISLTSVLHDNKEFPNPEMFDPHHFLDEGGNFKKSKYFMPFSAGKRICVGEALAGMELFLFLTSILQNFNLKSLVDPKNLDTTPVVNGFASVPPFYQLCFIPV
Cytochrome P450 2D6 (Homo sapiens), sequence (P10635 whole entry, looked up): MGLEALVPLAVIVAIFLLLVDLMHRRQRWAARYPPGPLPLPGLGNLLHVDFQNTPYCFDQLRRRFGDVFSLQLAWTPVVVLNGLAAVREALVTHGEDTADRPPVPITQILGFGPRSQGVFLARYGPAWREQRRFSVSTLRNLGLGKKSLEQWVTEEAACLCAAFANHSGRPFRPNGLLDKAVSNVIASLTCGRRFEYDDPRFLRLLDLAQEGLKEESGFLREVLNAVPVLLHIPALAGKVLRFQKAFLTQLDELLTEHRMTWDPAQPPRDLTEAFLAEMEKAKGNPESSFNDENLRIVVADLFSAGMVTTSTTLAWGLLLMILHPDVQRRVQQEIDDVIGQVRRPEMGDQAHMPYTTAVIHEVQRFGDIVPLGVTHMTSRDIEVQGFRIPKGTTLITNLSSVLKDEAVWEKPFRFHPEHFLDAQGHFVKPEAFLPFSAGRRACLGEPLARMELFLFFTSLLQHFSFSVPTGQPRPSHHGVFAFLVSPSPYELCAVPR
Nicotinamide N-methyltransferase (Homo sapiens), sequence (P40261 whole entry, looked up): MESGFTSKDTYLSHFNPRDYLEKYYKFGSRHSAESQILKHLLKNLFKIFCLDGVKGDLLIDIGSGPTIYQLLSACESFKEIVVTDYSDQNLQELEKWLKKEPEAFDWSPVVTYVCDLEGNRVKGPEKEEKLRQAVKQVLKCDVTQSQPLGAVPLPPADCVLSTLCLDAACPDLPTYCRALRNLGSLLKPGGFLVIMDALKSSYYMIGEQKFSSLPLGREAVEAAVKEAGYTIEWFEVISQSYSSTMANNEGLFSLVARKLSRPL
Phenylethanolamine N-methyltransferase (Homo sapiens), sequence (P11086 whole entry, looked up): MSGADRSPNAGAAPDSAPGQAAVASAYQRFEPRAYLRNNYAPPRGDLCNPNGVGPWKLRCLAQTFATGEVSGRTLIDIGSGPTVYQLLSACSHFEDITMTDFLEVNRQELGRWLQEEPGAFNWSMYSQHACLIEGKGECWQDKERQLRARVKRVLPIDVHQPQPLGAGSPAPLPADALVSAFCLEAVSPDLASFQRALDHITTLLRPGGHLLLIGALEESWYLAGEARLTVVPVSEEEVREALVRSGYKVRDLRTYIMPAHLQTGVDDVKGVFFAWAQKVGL
Catechol O-methyltransferase (Homo sapiens), sequence (P21964 whole entry, looked up): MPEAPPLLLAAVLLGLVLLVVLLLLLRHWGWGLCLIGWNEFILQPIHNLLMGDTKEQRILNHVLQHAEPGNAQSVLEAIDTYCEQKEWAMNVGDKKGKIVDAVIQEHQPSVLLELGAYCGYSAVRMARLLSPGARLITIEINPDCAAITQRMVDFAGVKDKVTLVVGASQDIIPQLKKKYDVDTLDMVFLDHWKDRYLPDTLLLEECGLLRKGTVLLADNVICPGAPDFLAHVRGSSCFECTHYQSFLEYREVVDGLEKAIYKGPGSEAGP

Regarding `N#Cc1ccc2c(c1)CCN(CCC1CCC(NC(=O)c3ccnc4ccccc34)CC1)C2` (stereo not given), in the experiment with PA-1, the Potency result was “inactive”. Also, the Potency with SKOV3 was 22.4 µM (active).

As for `COc1cc(N2CCN(C)CC2)ccc1Nc1nccc(-c2cn(C)c3cnccc23)n1`, the Potency in experiment [1] is 16.4 µM (active); in the experiment on SKOV3 it was 12.6 µM (active). For the same compound, the Potency entry in [2], in experiment [3] and in experiment [4] was “inactive” throughout. The values for the Z-AUC in experiment [5], in [5] (setting [12]) and in experiment [5] (measured here: PEO4 Z-AUC) were -0.0606 (inactive), 0.299 and 0.437, respectively.

`CCOP(=O)(Cc1ccc(C(=O)Nc2ccc(Br)cc2C#N)cc1)OCC`: the Potency result (in [2]; with PA-1) was “inactive” each time.

As for `O=C(Nc1ncc(SCCN2CCCC2)s1)C1(c2ccc(S(=O)(=O)C3CC3)cc2)CC1C1CCCCC1` (stereo not given), the Potency entry in experiment [2] is “inactive”. Besides, the Potency was 21.3 µM (active) in experiment [3] and 19 µM (active) in [4].

As for `COC1CC(=O)C23C(=O)NC(CC(C)C)C2C(C)C(C)=CC3/C=C(\C)CCC(O)C1O` (stereo not given), the Potency result in the experiment on SKOV3 was “inactive”.

Turning to `C=CC(=O)Nc1cccc(Nc2nc(Nc3ccc(Oc4ccnc(C(=O)NC)c4)cc3)ncc2F)c1`, in experiment [2], the Potency result is “inactive”. The Potency in [6] was 18.6 µM (active); in experiment [4], 1.51 µM (active). The activity in [7] is -5.97%; in experiment [9], -53.4%; in experiment [10], -10.6%. In addition, the activity change, negative = inhibition in experiment [8] is -5.15%. Besides, the Z-AUC in experiment [5] was -0.493 (inactive); in experiment [5] (setting [12]) it was -0.105; in experiment [5] (measured here: PEO4 Z-AUC) it was -0.427.

On to `CC[C@@H](C)[C@H]1C(=O)O[C@H](C(C)C)C(=O)N(C)[C@@H](C(C)C)C(=O)O[C@H](C(C)C)C(=O)N(C)[C@@H](C(C)C)C(=O)O[C@H](CC(C)C)C(=O)N1C`, for which, in [2], the Potency entry is “inactive”.

For `Clc1ccccc1CNCC1CCC(CNCc2ccccc2Cl)CC1` (stereo not given), the Potency entry in experiment [2] and in [4] was “inactive” throughout. In [3], the Potency was 0.151 µM (active).

As for `COc1ccc(NC(=O)N2CCc3c2ccc2ccccc32)cc1N1CCN(C)CC1`, the Potency in experiment [3] is 19 µM (active).

Regarding `CC[C@]1(O)C[C@H]2CN(CCC3C(=Nc4ccccc43)[C@@](C(=O)OC)(c3cc4c(cc3OC)N(C)[C@H]3[C@@](O)(C(N)=O)[C@H](O)[C@]5(CC)C=CCN6CC[C@]43[C@@H]65)C2)C1` (stereo not given in full), the Potency is 3.66 µM (active) in experiment [1] and 0.1 µM (active) in the experiment on PA-1.

In the case of `Cc1[nH]c(/C=C2\C(=O)Nc3ccc(F)cc32)c(C)c1C(=O)NC[C@H](O)CN1CCOCC1`, in [11], the Potency was 14.6 µM (active). The Potency entry in experiment [2], in experiment [3] and in experiment [4] was “inactive” each time. The results for the Z-AUC in experiment [5], in [5] (setting [12]) and in [5] (measured here: PEO4 Z-AUC) were -1.33 (inactive), 0.846 and 0.0211, respectively.
